Assay outcomes as filed in PubChem BioAssay.
ADAM17 inh: ADAM17 inhibition, QFRET primary screen; recombinant ADAM17, EDANS/DABCYL FRET peptide cleavage; inhibition, % at 6.95 µM; actives 0.83% (n = 370,000); AID 720648;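 active = inhibition above the mean of compounds lying between control limits plus 3 SD, set per campaign, cut at about 8.5% in these data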;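 also: 0% = DMSO-only wells as the low control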
MPTP block: inhibitors of mitochondrial permeability transition pore | isolated mouse mitochondria, Ca2+ swelling absorbance, 30 min | inhibition, % at 10 µM | actives 1.4% (n = 360,000) | AID 602449;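 active = inhibition of 50% or more, scaled per plate between neutral and stimulator controls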;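 also: 0% = DMSO wells given calcium and 100% = 1 mM EGTA wells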
DSG3 Ab inh: human desmoglein-3 autoantibody binding inhibition; AID 588358; actives 0.48% (n = 310,000); P32926; DSG3-coupled beads, scFv-anti-DSG3-GFP binding, flow cytometry; hits give low values; binding (percent of control), % at 10 µM;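 active = binding more than 3 SD below its plate's average and above zero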;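 also: hits lower antibody fragment binding to DSG3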
Target sequence (P32926 whole entry, looked up, the tested form may be a part): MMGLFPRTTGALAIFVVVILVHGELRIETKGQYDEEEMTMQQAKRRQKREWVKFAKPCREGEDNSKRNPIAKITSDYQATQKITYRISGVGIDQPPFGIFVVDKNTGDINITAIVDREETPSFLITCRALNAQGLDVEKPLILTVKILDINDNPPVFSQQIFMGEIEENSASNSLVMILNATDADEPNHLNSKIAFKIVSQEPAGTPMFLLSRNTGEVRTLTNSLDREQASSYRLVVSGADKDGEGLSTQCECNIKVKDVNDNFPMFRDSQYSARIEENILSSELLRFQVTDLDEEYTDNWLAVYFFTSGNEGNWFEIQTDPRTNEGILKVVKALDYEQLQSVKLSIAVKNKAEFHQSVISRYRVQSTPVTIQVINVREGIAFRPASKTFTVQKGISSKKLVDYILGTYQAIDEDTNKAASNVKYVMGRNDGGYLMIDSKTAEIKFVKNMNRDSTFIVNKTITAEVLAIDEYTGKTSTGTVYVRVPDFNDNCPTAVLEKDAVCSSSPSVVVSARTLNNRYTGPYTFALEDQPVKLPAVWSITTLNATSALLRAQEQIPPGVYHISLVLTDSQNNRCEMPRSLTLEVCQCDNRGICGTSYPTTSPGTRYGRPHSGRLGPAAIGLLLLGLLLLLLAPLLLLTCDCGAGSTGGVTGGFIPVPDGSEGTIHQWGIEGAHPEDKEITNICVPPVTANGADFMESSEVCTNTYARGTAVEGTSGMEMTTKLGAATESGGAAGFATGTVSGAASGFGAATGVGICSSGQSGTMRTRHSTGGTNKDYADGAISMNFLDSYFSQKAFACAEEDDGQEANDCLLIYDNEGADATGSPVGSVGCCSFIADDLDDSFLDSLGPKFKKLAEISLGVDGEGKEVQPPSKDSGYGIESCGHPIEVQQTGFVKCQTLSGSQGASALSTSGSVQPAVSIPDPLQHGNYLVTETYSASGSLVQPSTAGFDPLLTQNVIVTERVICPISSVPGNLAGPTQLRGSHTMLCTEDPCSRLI
ADAM10 inh: inhibits human ADAM10. O14672. recombinant ADAM10, EDANS/DABCYL FRET peptide cleavage, 3 h. inhibition, % at 7 µM. actives 0.62% (n = 370,000). AID 720582;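 active = inhibition above a per-campaign cutoff equal to the mean of compounds falling between control-based bounds plus 3 SD, cut at about 20% in these data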;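 also: 0% = DMSO wells while the 100% control is not disclosed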
proKLK7 act: activates the human kallikrein-7 zymogen; AID 652039; purified proKLK7, EDANS-DABCYL substrate fluorescence; 100% is mature enzyme control, 0% vehicle; P49862; actives 0.9% (n = 370,000); activation, % at 7 µM;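 active = activation above the mean of all tested compounds plus 3 SD, computed per campaign excluding outliers beyond control limits, cut at about 13% in these data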
rCAG RNA binder: molecules binding r(CAG) RNA repeats; r(CAG) RNA repeat, TO-PRO-1 dye displacement fluorescence; inhibition, % at 3 µM; actives 1.3% (n = 370,000);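 active = inhibition above the plate cutoff, the mean of all test compounds on that plate plus 3 SD, cut at about 35% in these data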;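 also: 0% = DMSO alone and 100% = 100 µM mitoxantrone as full dye displacement; higher means more dye released from RNA so lower well fluorescence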
rCAG bind conf: r(CAG) RNA repeat binding, confirmation; TO-PRO-1 dye displacement fluorescence; inhibition, % at 3 µM; actives 70% (n = 4,300); shares compounds with rCAG RNA binder; AID 652065;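 active = inhibition above a per-plate cutoff, the mean inhibition of sample wells plus 3 SD, cut at about 35% in these data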;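 also: loss of TO-PRO-1 fluorescence as compound displaces dye from 1x1 AA loop RNA; 0% = DMSO only wells and 100% = 100 µM mitoxantrone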
dCAG dye counter: DNA CAG dye complex inhibition counter-screen; shares compounds with rCAG RNA binder; d(CAG) DNA oligo TO-PRO-1 dye displacement, fluorescence; inhibition, % at 3 µM; actives 94% (n = 4,300);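 active = inhibition above its plate's cutoff, the mean test-well inhibition plus 3 SD, cut at about 4.8% in these data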;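 also: 0% = DNA dye mix with DMSO and 100% = 100 µM mitoxantrone; hits displace the dye from DNA and so lower well fluorescence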
DNA CAG DR: disrupts DNA CAG TO-PRO-1 complex in dose response; shares compounds with rCAG RNA binder; DNA CAG/GTC duplex TO-PRO-1 dye displacement fluorescence; IC50, µM; actives 20% (n = 250); in the data active = IC50 below about 10 µM
The depositor's hits bear a star; i = inactive; nt = not tested or not shown. Rows were chosen to be rich in hits. Some 4.7% of all compounds tested hit in one or more screens of this group.

SMILES	ADAM17 inh	MPTP block	DSG3 Ab inh	ADAM10 inh	proKLK7 act	rCAG RNA binder	rCAG bind conf	dCAG dye counter	others
CCOc1cc(C(=O)NC(=S)Nc2ccc(Cl)c(C(=O)O)c2)cc(OCC)c1OCC	1	1	96	-1	0	41*	28	5.6*
Cc1cc2c(NC(=O)Nc3ccccc3)cccc2nn1	-4	10	111	1	0	3	nt	nt
Cc1ccc(-c2nc(N)s[n+]2-c2ccccc2)cc1	3	20	81	-2	0	2	nt	nt
COC(=O)[C@]12C[C@H](CC(=O)N3CCOCC3)C(=O)N(CCC3=CCCCC3)C1=C[C@H](COCc1ccccc1)O[C@@H]2C	-3	nt	nt	3	-1	1	nt	nt
Cc1ccc(C)c(/C=C/C(=O)c2ccccc(=O)c2O)c1	0	6	127	4	-1	39*	23	10*
Cc1ccc(C(=O)Nc2ccccc2C(=O)NC(Cc2c[nH]c3ccccc23)C(=O)O)cc1 (centres undefined)	-3	1	101	0	0	61*	63*	24*
O=C(Nn1cnc2ccccc2c1=O)c1ccc([N+](=O)[O-])cc1	-2	-2	100	-4	1	0	nt	nt
CCN(c1ccccc1)S(=O)(=O)c1ccc(C(=O)Nc2nnc(-c3ccco3)o2)cc1	7	0	90	16	1	57*	45*	15*
Cc1ccc(C(=O)Nc2ccc(C)c(S(=O)(=O)Nc3ccccc3Cl)c2)s1	8	11	125	16	0	36*	46*	16*
Cc1ccc(C)c(S(=O)(=O)NNC(=O)c2sc(NS(=O)(=O)c3ccccc3)nc2C)c1	2	0	106	8	0	47*	31	6.4*
CN(C(=O)COC(=O)c1ccccc1NC(=O)c1ccco1)C1CCS(=O)(=O)C1 (centres undefined)	-1	-2	106	1	0	0	nt	nt
O=C(O)CSc1nc2sc3c(c2c(=O)n1Cc1ccccc1)CCCCC3	-2	2	110	-9	0	53*	54*	17*
COc1cccc(/C=C2/SC(=O)N(CC(=O)N3CCc4ccccc4C3)C2=O)c1OCC(=O)O	-1	-1	nt	2	0	37*	36*	9.7*
C=CCN1C(=O)[C@H](CC(=O)NCc2ccccc2)[C@@]2(C(=O)OCC)CCCC=C12	-4	nt	nt	-3	0	1	nt	nt
COc1cccc(C(=O)NCC2CCN(C(=O)C(=O)c3cc4ccccc4o3)CC2)c1	-2	nt	nt	-2	1	5	nt	nt
CC(C)[C@H]1/C(=C/C2CC2)N2C(=O)C[C@H](c3ccccc3)N=C2N1C	-3	nt	nt	-12	nt	nt	nt	nt
O=C1c2ccccc2C(=O)N1CCCOc1ccccc1	-5	-4	116	-5	0	-6	nt	nt
NC(=O)c1c(N)[nH]c(C(=O)c2ccccc2)c1-c1ccc2c(c1)OCO2	1	nt	nt	-19	0	4	nt	nt
O=C(O)C1Nc2c(C(=O)N3CCOCC3)cccc2C2C=CCC12 (centres undefined)	nt	2	86	nt	nt	nt	nt	nt
CC(C)CCN(C(=O)CCCSc1nc2ccccc2[nH]1)c1c(N)n(Cc2ccccc2)c(=O)[nH]c1=O	-15	-1	114	-42	0	-5	nt	nt
O=C(O)c1ccc2c(c1)S(=O)(=O)c1cc(N3CCN(c4cnccn4)CC3)ccc1C2=O	-7	0	108	-29	0	35*	46*	14*
COc1ccc(Br)cc1/C=C(\C(=O)O)c1ccc(S(=O)(=O)N2CCCC2)s1	-17	0	131	-56	-2	52*	47*	14*
Cc1ccc(/C=N/Nc2cc(C)nc(NCc3ccccc3)n2)cc1	8	42	nt	10	0	5	nt	nt
C[C@@H](CO)N(CCc1cn(Cc2ccccc2)nn1)S(=O)(=O)c1ccccc1Br	-2	nt	nt	-2	0	1	nt	nt
CCc1nnc(NS(=O)(=O)c2ccc(NC(=O)c3ccc([N+](=O)[O-])s3)cc2)s1	0	1	99	4	0	61*	48*	15*
SMILES	ADAM17 inh	MPTP block	DSG3 Ab inh	ADAM10 inh	proKLK7 act	rCAG RNA binder	rCAG bind conf	dCAG dye counter	others
CCn1c2ccccc2c2cc(/C=N/NC(=O)c3cc(O)cc(O)c3)ccc21	-74	0	101	-168	-2	38*	37*	21*
CCNC(=S)NNC(=O)c1ccccc1Cl	3	-1	93	4	0	0	nt	nt
CC1(C(=O)NS(=O)(=O)c2cccc(F)c2)CCN1C(=O)Cc1ccc(-c2ccccc2)cc1 (centres undefined)	0	1	nt	-13	0	51*	50*	15*
CCCCOc1ccc(Nc2cc(Cl)ccc2C(=O)O)cn1	0	2	99	7	1	70*	64*	16*
Cn1c(N)c(C(=O)COC(=O)c2cc(-c3ccco3)nc3ccccc23)c(=O)n(C)c1=O	4	2	88	-16	0	49*	45*	20*
O=C(O)c1ccccc1-c1ccccc1C(=O)Nc1ccc2c(c1)C(=O)c1ccccc1-2	-2	0	90	4	0	60*	68*	26*
Cc1ccc(S(=O)(=O)N2CCOCC2)cc1NC(=O)COC(=O)/C=C/c1ccc(F)cc1	-1	-2	nt	0	-1	3	nt	nt
O=C(NNc1c(Cl)cc(Cl)cc1Cl)c1cccc([N+](=O)[O-])c1	-1	17	121	0	0	37*	6	3
O=[N+]([O-])c1ccccc1Nc1c2ccccc2nc2ccccc12	-101	2	92	-298	1	9	nt	nt
S=c1[nH]nc(-c2cc(-c3ccccc3)n[nH]2)n1/N=C/c1ccc(Br)s1	1	6	nt	10	-1	71*	79*	46*
CCCN1C(=O)/C(=C/c2ccccc2OCc2ccc(C(=O)O)cc2)NC1=S	4	0	92	16	1	39*	34	8.1*
COC(=O)[C@]12C[C@H](CC(=O)NCc3ccc(OC)c(OC)c3)C(=O)N(Cc3ccc4c(c3)OCO4)C1=C[C@H](COCc1ccccc1)O[C@@H]2C	-2	nt	nt	4	1	4	nt	nt
O=C(Nc1cccc(C(F)(F)F)c1)C(Sc1n[nH]c(=O)[nH]c1=O)c1ccccc1 (centres undefined)	-5	8	90	-3	0	39*	38*	12*
